Results as given in PubChem BioAssay.

target: Follistatin-related protein 3 (Homo sapiens) (UniProt O95633); experiment: compounds binding follistatin-related protein 3 – biochemical, small-molecule microarray, 635 nm fluorescence, primary screen (AID 1105); conditions: FSTL3 binding, higher = more signal;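 also: score merges emission near 667 nm and signal to noise per printed spot across three slides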
Sequence (O95633 whole entry, looked up): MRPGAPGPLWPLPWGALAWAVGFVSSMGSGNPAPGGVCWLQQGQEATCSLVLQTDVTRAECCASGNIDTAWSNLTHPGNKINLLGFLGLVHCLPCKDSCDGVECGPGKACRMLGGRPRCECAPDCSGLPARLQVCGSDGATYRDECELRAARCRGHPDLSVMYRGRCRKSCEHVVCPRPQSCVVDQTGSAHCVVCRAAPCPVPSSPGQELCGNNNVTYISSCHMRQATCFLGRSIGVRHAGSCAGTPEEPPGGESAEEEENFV

Question: With `O=C1C2C=CC(C(O)C3CC=CCC3)N(Nc3ccccc3)C2C(=O)N1c1ccccc1` (stereo not given) as the compound, how does the composite z-score read?
Answer: The composite z-score was 1.03.

Question: Which composite z-score does the source give for `[N-]=[N+]=Nc1ccccc1C[C@@]1(C(=O)N2CCOCC2)N=C(c2ccc(OCCCO)cc2)O[C@@H]1c1ccccc1` here?
Answer: Its composite z-score is 1.25.

Question: With `CCC#CCN(Cc1ccccc1Br)[C@H](/C=C/C1CC1)[C@@H](O)Cc1ccccc1` as the compound, how does the composite z-score read?
Answer: The composite z-score was -0.583.

Question: `Cc1ccc(F)cc1S(=O)(=O)N[C@@H]1CCN(Cc2ccc(Br)cc2)C1` was tested. Which composite z-score did it give?
Answer: The composite z-score was 0.752.

Question: With `CC1CC/C=C\[C@H]2OC34C=CCN(C(C)C)C(=O)[C@H]3N(CCO)C(=O)[C@@H]4C2C(=O)O1` (stereo not given in full) as the compound, how does the composite z-score read?
Answer: The composite z-score was -1.28.

Question: `CCOC(=O)C[C@H]1[C@H](OC(=O)c2cc3ccccc3oc2=O)[C@@H](NC(=O)CC(C)C)c2cc(OCCCO)ccc2N1C(=O)c1ccc2ccccc2n1` was tested. Which composite z-score did it give?
Answer: The composite z-score was 1.14.

Question: For `[N-]=[N+]=Nc1ccccc1C[C@]1(C(=O)NCCN2CCOCC2)COC(c2ccc(OCCCO)cc2)=N1`, which composite z-score is on record?
Answer: The composite z-score was -0.264.

Question: For `COC(=O)[C@]1(CCS(=O)(=O)c2ccccc2)N=C(c2ccc(OCCCO)cc2)O[C@@H]1c1ccccc1N=[N+]=[N-]`, which composite z-score is on record?
Answer: Its composite z-score is 1.2.

Question: How did the composite z-score turn out when `COc1ccc(CCNC(=O)[C@@H]2c3ccccc3C(=O)N(C3CCCCC3)[C@H]2c2ccc(CO)cc2)cc1` was run?
Answer: Its composite z-score is 0.0696.

Question: `O=C(NCc1ccc(F)cc1)[C@H]1C[C@H]2C(=O)NCC(=O)N2[C@H]1c1ccc(O)cc1` was tested. Which composite z-score did it give?
Answer: The composite z-score was 0.138.

Question: With `CC(c1ccccc1)C(O)C1C=CC2C(=O)N(C)C(=O)C2N1Nc1ccccc1` (stereo not given) as the compound, how does the composite z-score read?
Answer: Its composite z-score is 0.359.

Question: `COc1ccc(C#Cc2ccc3c(c2)[C@]2(C(=O)N3)[C@H](c3ccc(O)cc3)N3[C@H](c4ccccc4)[C@H](c4ccccc4)OC(=O)[C@H]3[C@@H]2C(=O)Nc2nc3ccccc3s2)cc1` was tested. Which composite z-score did it give?
Answer: The composite z-score was 1.2.

Question: How did the composite z-score turn out when `CC1=C2[C@@H](CCc3ccccc3)OB(O)C[C@@H]2[C@@H]2C(=O)N(C)C(=O)[C@@H]2C1` was run?
Answer: Its composite z-score is 0.451.

Question: How did the composite z-score turn out when `COc1cccc(C)c1NC(=O)O[C@H]1[C@H](OC(=O)Nc2ccc3c(c2)OCO3)[C@@H](OC(=O)Nc2ccc3c(c2)OCO3)[C@@H](OC)O[C@@H]1CO` was run?
Answer: Its composite z-score is 1.44.

Question: With `CC(C)N1C(=O)c2ccccc2[C@@H](C(=O)NCCN2CCOCC2)[C@@H]1c1ccc(CO)cc1` as the compound, how does the composite z-score read?
Answer: Its composite z-score is -1.01.

Question: How did the composite z-score turn out when `CCCCN1CC=CC23O[C@@H]4/C=C\CCCOC(=O)C4[C@H]2C(=O)N(CCO)[C@@H]3C1=O` (stereo not given in full) was run?
Answer: Its composite z-score is -1.38.

Question: How did the composite z-score turn out when `CCCNC(=O)[C@@]1(C)c2ccccc2C(=O)N(c2ccc(C)cn2)[C@H]1c1ccc(CO)cc1` was run?
Answer: Its composite z-score is -0.223.

Question: How did the composite z-score turn out when `N#Cc1ccc(NN2C(C(O)c3ccc(Br)cc3)C=CC3C(=O)N(c4ccccc4)C(=O)C32)cc1` (stereo not given) was run?
Answer: Its composite z-score is 0.743.

Question: `O=C(O)[C@@H]1[C@@H]2C(=O)N(c3ccccc3)C(=O)[C@@H]2C[C@@H]1Sc1ccccc1` was tested. Which composite z-score did it give?
Answer: Its composite z-score is -0.852.

Question: Which composite z-score does the source give for `CCCNC(=O)[C@@H]1c2ccccc2C(=O)N(Cc2ccc(OC(F)(F)F)cc2)[C@H]1c1ccc(CO)cc1` here?
Answer: The composite z-score was 0.0777.

Question: For `COCCOC(=O)N1C(=O)[C@@]2(c3cc(C#CCCO)ccc31)[C@H](c1ccc(OCCO)cc1)N1[C@H](c3ccccc3)[C@H](c3ccccc3)OC(=O)[C@H]1[C@@H]2C(=O)Nc1nc2ccccc2s1`, which composite z-score is on record?
Answer: Its composite z-score is 1.24.

Question: Which composite z-score does the source give for `CN(C)C(=O)[C@]1(CCC(=O)OC(C)(C)C)N=C(c2ccc(OCCCO)cc2)O[C@@H]1c1ccccc1CN=[N+]=[N-]` here?
Answer: Its composite z-score is 0.47.

Question: For `CCCC=C(CCC)[C@@H](NS(=O)(=O)c1ccc(C(F)(F)F)cc1)c1ccccc1`, which composite z-score is on record?
Answer: Its composite z-score is -0.143.

Question: Which composite z-score does the source give for `CCCCC(CC)C(O)C1C=CC2C(=O)N(C)C(=O)C2N1Nc1ccccc1` (stereo not given) here?
Answer: The composite z-score was 0.192.

Question: For `COC(=O)c1c(CC[C@@H](CO)NC(=O)N2CCC[C@H]2Cn2cc(C3(O)CCCCC3)nn2)oc(C(C)=O)c1C(=O)OC`, which composite z-score is on record?
Answer: Its composite z-score is 0.742.

Question: For `C=CC[C@]1(C(=O)N2CCCCC2)N=C(c2ccc(OCCCO)cc2)O[C@H]1c1ccccc1CN=[N+]=[N-]`, which composite z-score is on record?
Answer: Its composite z-score is 0.922.

Question: With `COC(=O)[C@@]1(Cc2ccccc2)[C@H]2c3cc(C(=O)N4CCCC4)n(CCc4ccccn4)c3C[C@H]2CN1C(=O)c1ccccc1` as the compound, how does the composite z-score read?
Answer: Its composite z-score is 0.921.

Question: Which composite z-score does the source give for `C=CCNC(=O)[C@@H]1[C@H]2C(=O)O[C@H](c3ccccc3)[C@H](c3ccccc3)N2[C@H](c2ccc(O)cc2)[C@@]12C(=O)N(C(=O)OCCOC)c1ccc(C#CC3=CCCCC3)cc12` here?
Answer: Its composite z-score is 1.09.

Question: With `COCCOC(=O)N1C(=O)[C@@]2(c3cc(C#CC4(O)CCCCCC4)ccc31)[C@H](C(=O)N1CCc3cc(OC)c(OC)cc3C1)[C@H]1C(=O)O[C@H](c3ccccc3)[C@H](c3ccccc3)N1[C@@H]2c1ccc(OCCO)cc1` as the compound, how does the composite z-score read?
Answer: Its composite z-score is 1.04.

Question: For `C=C(C(=O)CC[C@H](OC(=O)c1ccccc1-c1ccccc1C(=O)O)c1cccc(OCCO)c1)C(C)C`, which composite z-score is on record?
Answer: The composite z-score was 0.0151.

Question: For `CC(C)c1ccc(NN2C(C(O)c3ccc(F)cc3)C=CC3C(=O)N(c4ccccc4)C(=O)C32)cc1` (stereo not given), which composite z-score is on record?
Answer: The composite z-score was 1.37.

Question: `[N-]=[N+]=Nc1ccccc1C[C@@]1(C(=O)NCCN2CCOCC2)N=C(c2ccc(OCCCO)cc2)O[C@@H]1c1ccccc1N=[N+]=[N-]` was tested. Which composite z-score did it give?
Answer: The composite z-score was 0.453.

Question: How did the composite z-score turn out when `CCOC(=O)[C@@H]1CCCCN1C(=O)C(=O)OC` was run?
Answer: The composite z-score was 0.751.

Question: With `COc1ccccc1CN1C(=O)c2ccccc2[C@](Cc2ccccc2I)(C(=O)O)[C@@H]1c1ccc(CO)cc1` as the compound, how does the composite z-score read?
Answer: The composite z-score was 0.993.

Question: How did the composite z-score turn out when `C=C[C@@H](OC)[C@H](OC(=O)Nc1ccc(OC)cc1)c1ccc(O)c(F)c1` was run?
Answer: Its composite z-score is -0.0891.
